This is a sample that favours compounds with a hit; in the whole collection about 2.1% have one here.
Sa ugtP lethal – compounds lethal to S. aureus RN4220 ugtP deletion mutant; growth inhibition, % (concentration not given with the values); 0.54% of 330,000 active; OD600 growth, 16 h; in the data active means growth inhibition above about 68%;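 further: plate controls were untreated wells for no effect and antibiotic for full effect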
PrP UTR inh – inhibition of PrP 5' UTR reporter expression. cell-based PrP 5' UTR mRNA reporter, plate reader. inhibition, % (test concentration not listed). 0.35% of 340,000 active. AID 488862; in the data active means inhibition above about 52%; further: 0 = median of the neutral control wells
RN4220 kill – kills Staphylococcus aureus RN4220. S. aureus RN4220 growth, OD600, 16 h. AID 1259311. 0.33% of 330,000 active. inhibition, % (no concentration beside the values); in the data active means inhibition above about 85%;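 further: plate controls were untreated cells for no effect and reference antibiotic for full effect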
CCHF vOTU inh – CCHFV vOTU protease inhibition; inhibition, % at 11.5 µM; AID 651958; 0.55% of 370,000 active; Pep-AMC fluorescence; in the data active means inhibition above about 30%; further: 0% = vehicle wells with enzyme and 100% = no enzyme wells
PfHsp40 yeast – rescue of PfHsp40-mediated yeast toxicity | S. cerevisiae expressing PfHsp40, growth rescue, ATP luminescence | growth rescue, % at 12.5 µM | 0.68% of 340,000 active | AID 504582; in the data active means growth rescue above about 28%, passing the limit was not always enough;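 further: yeast W303a lacking pdr1 and pdr3 grown in galactose medium; growth measured after three days at 30 °C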
PrPC surface inh – inhibitors of human cell surface prion protein PrPC; inhibition, % at 13.8 µM; P04156; 0.43% of 370,000 active; TR-FRET read-out; in the data active means inhibition above about 24%; further: 0% = median of the test wells and 100% = reference compound wells
* = called active by the depositor; ? = inconclusive; . = no result given.

SMILES	Sa ugtP lethal	PrP UTR inh	RN4220 kill	CCHF vOTU inh	PfHsp40 yeast	PrPC surface inh
Cc1ccc(S(=O)(=O)N2C(c3ccc(Cl)c(Cl)c3)CC=C(C(=O)O)C2c2ccccc2)cc1 (stereo unspecified)	90.3*	.	28.1	.	.	.
Cc1ccc(Cn2ncn3c(cc4ccccc43)c2=O)cc1	92.7*	-13.8	1.9	-2.5	1.8	3.4
COc1cc(C(=O)NN=Cc2ccc(OC(=O)c3cccc(C)c3)cc2)ccc1O	9.6	.	-1.2	.	.	.
O=C(O)c1ccc(C=NN2CCN(c3ccccc3)CC2)cc1	3.9	.	0.3	.	.	.
CCCCCCC(=O)NN=Cc1ccco1	-0.1	.	0.6	.	.	.
CCCCCCCCCCCCCCCC[n+]1ccc(/C=N/O)cc1	.	2.9	.	56.4*	-0.9	30.5*
C#CCOCCOCCOCCNc1nc(N2CCN(C(=O)CCCCCCCCCCNC(=O)Cn3cc(CCCCCN)nn3)CC2)nc(N2CCN(C(=O)CCCCCCCCCCNC(=O)Cn3cc(C[C@@H](C)O)nn3)CC2)n1	.	-19.3	.	.	38.3*	.
COc1cc(C(=O)Nc2ccc3c(c2)OCCO3)c(-n2cnnn2)cc1OC	-1.4	-3.4	-0.6	-3.5	-0.1	3.1
CN1CCN(NC(=O)Nc2cc(Cl)cc(Cl)c2)CC1	96.7*	-14.5	100.3*	3.6	-0.5	-1.6
Cc1cccc2c1NC(=O)/C2=C\C(=O)c1cccs1	97.6*	-13.4	96.6*	-6.2	1.8	-2.8
CN1/C(=C/c2cc[n+](C)c3ccccc23)C=Cc2ccccc21	95.7*	-7.9	99.5*	.	-0.9	.
CNC(=O)NC(=O)CSc1ccc(S(=O)(=O)N2CCOCC2)cn1	7.6	-17.4	7.6	4.4	33.1*	-0.4
CC(C)NC(=O)Nc1cccc2c1OC(CN(C)S(=O)(=O)c1ccccc1)C(C)CN(C(C)CO)C2=O (stereo unspecified)	16.7	.	7.9	.	.	.
CCCNC(=O)N1C2CCC1C(C(=O)OC)=C(c1ccc(C(C)=O)cc1)C2 (stereo unspecified)	6.8	.	2.9	.	.	.
CC(=O)N1c2ccccc2Sc2ccc3ccccc3c21	.	.	.	-2.4	.	8.4
O=S(=O)(Nc1cccc(-c2nc3cccnc3s2)c1)c1ccc2c(c1)OCCO2	93.1*	11.5	7.7	12.7	0.1	10.6
COc1cccc(/C=C/c2ccc3cccc(O)c3n2)c1OC	.	-26.1	.	-2.5	-1.2	-22.6
O=C(NCc1ccccc1)C1COc2ccccc2O1 (stereo unspecified)	-4.1	-25.5	-4.0	5.2	0.7	4.2
CCN(Cc1ccccc1)c1ccc(C=NN=C(N)N)cc1	16.3	.	29.6	.	.	.
CN1C(=O)C(=Cc2c(OCc3cnc(Cl)s3)ccc3ccccc23)C(=O)N(C)C1=O	18.2	-27.6	2.9	18.3	125.2*	-3.9
CCn1c(=O)c(C(=O)Nc2ccccc2)c(O)c2ccccc21	6.3	-22.7	-5.4	-10.4	1.2	0.1
CCOC(=O)CSc1nc(C(C)C)nc2sc(C)c(C)c12	88.6*	-22.4	10.0	0.8	1.3	6.0
CCCC(=O)N1CCN(c2ccc(NC(=O)c3ccc([N+](=O)[O-])o3)cc2Cl)CC1	34.9	-61.5	43.7	25.9	?	39.9*
CC(C)C(=O)Nc1cccc(NC(=S)NC(=O)c2ccc(Cl)cc2)c1	83.0*	-37.1	2.0	7.3	-1.1	6.0
O=C(O)c1cccc(Cn2c(Cl)c(C=NNC(=O)c3cc4ccccc4cc3O)sc2=O)c1	9.5	.	10.6	.	.	.
SMILES	Sa ugtP lethal	PrP UTR inh	RN4220 kill	CCHF vOTU inh	PfHsp40 yeast	PrPC surface inh
O=S(=O)(c1ccc(Cl)cc1)N1CCC2(CC1)OCCN2S(=O)(=O)c1cccs1	10.1	-12.1	4.2	-15.8	54.5*	-1.9
CC(=NOCC(=O)NN=Cc1ccccc1O)c1cccs1	17.5	.	8.5	.	.	.
COc1ccc(S(=O)(=O)Nc2cccc3c2OC(CN(C)S(=O)(=O)c2ccc(Cl)cc2)C(C)CN(C(C)CO)C3=O)cc1 (stereo unspecified)	-15.5	.	-0.1	.	.	.
CC(=O)N(C)c1ccc(N=Nc2c(C)[nH]n(C(N)=S)c2=O)cc1	11.6	-92.8	3.8	11.9	-0.7	-10.8
O=C1C(Cc2ccccc2)NCCCCC(c2ccc(Cl)cc2)N1Cc1ccc(Cl)cc1 (stereo unspecified)	11.8	.	0.8	.	.	.
CCCCC=CC(NC(=O)CCc1ccccc1)c1ccccc1 (stereo unspecified)	4.4	.	6.3	.	.	.
COc1ccc(Nc2nc(NCc3ccco3)nc(NN=Cc3ccccc3)n2)cc1	-21.7	.	16.2	.	.	.
O=C(Sc1ccc(Cl)cc1)c1ccccn1	84.3*	-27.9	-1.0	3.4	21.7	-5.2
O=[N+]([O-])c1ccc(S(=O)(=O)c2cccc(C(F)(F)F)c2)nc1	55.9	-25.9	18.4	.	41.6*	.
O=C(N1CCN(c2cccc(Cl)c2)CC1)C1(S(=O)(=O)c2ccc(Cl)cc2)CC1	-13.6	-88.9	2.5	-7.6	83.3*	-8.5
Cc1cc(C)cc(C(=O)NC(=S)Nc2ccc3c(c2)OCCO3)c1	92.7*	-85.6	5.8	-12.9	-0.2	7.6
COc1ccc(OC)c(-c2csc(NC(=O)Cc3ccc(F)cc3)n2)c1	-18.1	-19.5	-7.3	-1.7	2.8	14.2
COC(=O)C1=C(c2ccccc2OCc2ccccc2)CC2CCC1N2C(=O)NCc1ccc(C(C)(C)C)cc1 (stereo unspecified)	7.7	.	-11.5	.	.	.
CC(CC(=O)NC1CCCCC1)=NNC(=O)COc1ccc(C)cc1Br	6.4	.	3.8	.	.	.
CCN1/C(=C/C=C/c2oc3ccc4ccccc4c3[n+]2CC)Oc2ccc3ccccc3c21	99.3*	.	98.4*	.	.	.
CC1CCc2nc(C(C#N)=Cc3ccncc3)sc2C1 (stereo unspecified)	-2.0	.	4.9	.	.	.
Nc1nc(N)c2cc(Sc3ccc(Cl)cc3)ccc2n1	.	.	.	-30.0	.	1.1
COc1ccc(CNC(=O)COC(=O)c2c[nH]c(=O)[nH]c2=O)cc1OC	-1.5	-21.5	3.0	-4.9	33.9*	-1.6
CCOc1ccc(Cl)cc1-c1cc(C(=O)Nc2ccc(OC)cc2OC)[nH]n1	.	.	.	-7.6	.	13.0
CC(C)CC(=O)NC(=S)Nc1ccc(S(=O)(=O)N2CCCC2)cc1	86.9*	-12.4	4.3	1.6	0.0	8.3
CC1CCCC(C)N1C(=O)c1ccc2c(c1)S(=O)(=O)c1ccccc1C2=O (stereo unspecified)	2.9	-25.3	4.7	-5.2	69.8*	-36.8
O=C(Nc1ccc(Br)c(C(F)(F)F)c1)c1ccccc1	-23.2	-47.2	0.6	10.4	644.4*	11.8
C=CCn1c(=O)c(C(=O)NCCc2ccccc2)c(O)c2ccccc21	27.9	6.1	8.2	-1.5	93.6*	-0.2
Cc1ccc2c(c1)sc[n+]2Cc1ccccc1	99.3*	-87.6	20.8	-4.0	0.1	-6.8

From PubChem BioAssay
